Hits are enriched below; roughly 15% of the tested compounds scored in any of these assays.
SARS PLpro yeast – SARS-CoV PLP inhibition in yeast; Potency, µM (doses to about 32.9 µM), for inactives: at the top dose activity, positive = growth rescue, hits mostly activators; 0.19% of 330,000 active; AID 485353; S. cerevisiae expressing SARS-CoV PLpro, growth rescue; calls by dose curve; further: potency means the concentration at half of the fitted maximal effect; 0% is about no effect; nearly all actives have a fitted effect of over 55% in size
HCMV antiviral – human cytomegalovirus inhibition | HFF cells, HCMV-luciferase reporter, 72 h; stronger effect = lower value | 4.5% of 410,000 active | AID 1259415 | activity change, negative = inhibition, % at 57.5 µM; in the data active means activity change below about -60%; inconclusive means no clear call, values can overlap the other calls; inactive means above about -39%; further: on the % scale 0 is the no-effect control and ±100 the full control effect
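Screen run at 2 compound doses on HFFs infected with reporter HCMV, MOI 1 PFU/cell. Luciferase activity from cell lysates at 72 h post infection gave inhibition relative to buffer-only and Salinomycin wells.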
HCV inhibitor – blocks hepatitis C virus | Huh7.5.1 HCVcc-Cre infection, luciferase reporter, 44 h | Potency, µM (top dose mostly 41.8 µM), without a hit: at the highest dose activity change, negative = inhibition, usual class: inhibitors | 3.4% of 340,000 active | AID 651820; further: potency means the concentration at half of the fitted maximal effect; on the % scale 0 is the no-effect control and ±100 the full control effect
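Luciferase read-out (15 sec integration) after a 15 min room-temperature substrate step quantifies HCVcc-Cre infection. Cells, 1,000 per well, had compound added 4 h post-plating, then virus at ~0.5 moi, and were cultured 44 h.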
Pf growth 96h – inhibits malaria parasite growth, 96 h | P. falciparum luciferase reporter growth, 96 h | Potency, µM (top dose mostly 28.7 µM), for inactives: top-dose activity change, negative = inhibition, usual class: inhibitors | 6.9% of 320,000 active | AID 504834; further: potency means the concentration at half of the fitted maximal effect; on the % scale 0 is the no-effect control and ±100 the full control effect
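Luminescence readout: decreased luciferase signal marks inhibited growth of reporter-expressing P. falciparum in infected red cells (2% hematocrit, 0.05% parasitemia final), exposed to compound two generations (96 h, 37 C, 5% CO2).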
Sm TGR inh – S. mansoni TGR enzyme inhibition; Q962Y6; purified TGR, DTNB reduction, TNB absorbance 405 nm; Potency, µM (highest dose often 114 µM), without a hit: at the highest dose activity change, negative = inhibition, actives largely listed as inhibitors; 3% of 360,000 active; further: potency means the concentration at half of the fitted maximal effect; on the % scale 0 is the no-effect control and ±100 the full control effect; nearly all actives have a fitted effect of over 60% in size
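TGR 20 nM + NADPH 100 uM (dispensed conc.), cpd preinc 15 min RT; start with NADPH (500 uM addition) then DTNB (15 mM addition). Kinetic TNB absorbance, 405 nm filter. Four-parameter Hill fit across titration.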
Pf growth 48h – P. falciparum growth inhibition at 48 hours (one generation); P. falciparum luciferase growth in erythrocytes, 48 h; Potency, µM (titrated, usually from 28.7 µM), inactives show at the highest dose activity change, negative = inhibition, most hits filed as inhibitors; 5.9% of 310,000 active; AID 504832; further: potency means the concentration at half of the fitted maximal effect; on the % scale 0 is the no-effect control and ±100 the full control effect
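Growth was read as firefly luciferase luminescence after a 48 h, 37 C, 5% CO2 exposure of compounds to reporter-bearing P. falciparum cultures (0.1% parasitemia, 2% hematocrit final) in Albumax-supplemented RPMI 1640.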
Starred values were filed as active, the others as inactive; u = inconclusive; x = no result given; + = active, no number; [ ] = remark or other dose. Unless noted, the call rests on the fitted dose curve; in most records, active means well fitted curve in the direction sought with a large enough effect; inconclusive means small, poorly fitted or top-dose-only effect, or another doubt; inactive means no such curve, though single readings can be large; an effect the other way counts as inactive or inconclusive.

SMILES	SARS PLpro yeast	HCMV antiviral	HCV inhibitor	Pf growth 96h	Sm TGR inh	Pf growth 48h
O=C(/C=C/c1ccc(F)cc1)NC(=S)NC1CCCCC1	3%	-20	3%	3.3µM*	-29%	u
COc1ccc(-c2cc(-c3ccc(C)cc3)n[nH]2)c(O)c1	-5%	126	u	34%	-1%	u
Cc1ccc2nc(-c3ccccc3)cc(C(=O)NCC(c3ccco3)N(C)C)c2c1 (stereo not drawn)	1%	-32	-25%	u	-13%	u
CCOc1cccc(C(=O)N(Cc2ccc(C)o2)C2CCS(=O)(=O)C2)c1 (stereo not drawn)	x	24	x	x	-1%	x
Cc1ccc(CN2CCSc3ccc(C(=O)NC4CCCC4)cc32)cc1	-2%	x	-12%	u	1%	u
Cc1c(C)n(Cc2ccccc2)c2ccc(C(=O)NCc3ccccc3F)cc12	x	+	x	x	3%	x
COc1ccc(CCC(=O)Nc2ncc(C)s2)cc1	-2%	27	2%	13%	-7%	15%
CC(=O)c1cccc(NC(=O)N2CCCC2C(=O)NCc2ccc3c(c2)OCO3)c1 (stereo not drawn)	0%	26	-6%	13µM*	0%	u
OC[C@@H]1CN(Cc2ccc(-c3ccccc3)cc2)C[C@H](n2cnc3c(NCc4ccco4)ncnc32)O1	x	-90*	x	x	x	x
N#C/C(=C\c1ccccc1C(=O)O)c1nc2ccccc2[nH]1	1%	58	-7%	-1%	-4%	u
CC1CCc2nc(NC(=O)c3ccco3)sc2C1 (stereo not drawn)	-8%	-78*	u	-2%	-3%	37%
CC(C)CCNc1nc2c(c(=O)[nH]c(=O)n2C)n1CC(O)COC(C)C (stereo not drawn)	-3%	-66*	10%	108%	-5%	3%
S=c1[nH]nc(-c2cccnc2)n1C1CCCCC1	-3%	2	9%	6%	4%	5%
COc1ccc(OC)c(NC(=O)CN(c2ccc(C(C)C)cc2)S(=O)(=O)c2c(C)noc2C)c1	-5%	42	u	10µM*	0%	x
CC(C)CCSc1nc(N2CCOCC2)c2c(c1C#N)CC(C)(C)OC2	-6%	-7	u	3%	1%	9.3µM*
FC(F)Sc1ccc(-n2cc(-c3ccc(Cl)cc3)[n+]3c2CCC3)cc1	-1%	-23	8%	u	1%	0.74µM*
CCOC(=O)N1CCC(NC(=O)c2ccc3c(c2)N=C(C)c2c(C)ccc(C)c2S3)CC1	-54%	-93*	u	u	-9%	u
COc1ccccc1NC(=O)CNc1ccc(F)c(Cl)c1	-3%	-8	11%	15µM*	-2%	u
Cc1ccc(S(=O)(=O)N(CC(=O)c2ccccc2)C(=O)N2CCN(C)CC2)cc1	6%	-18	0%	31%	-7%	-8%
Cc1cccn2c(=O)c3cc(C#N)c(=NC(=O)c4ccccc4)n(Cc4ccco4)c3nc12	x	1	4µM*	x	x	x
COc1ccc(CN2C(=O)C(CC(=O)NC3CCCC3)CC(C(=O)N(C)C)=C2C)cc1 (stereo not drawn)	x	4	x	x	x	x
CCc1cccc(CC)c1N1C(=O)COCC1=O	x	-62*	x	x	x	x
Cc1onc(-c2c(Cl)cccc2Cl)c1C(=O)Nc1ccc(N2CCOCC2)cc1	1%	-6	-20%	u	-12%	u
CCOC(=O)c1c(NC(=S)Nc2ccccc2)sc2c1CCN(CC)C2	-21%	23	-29%	58%	-27%	6.6µM*
Cc1ccc(C)c(NC(=O)c2nc(S(C)(=O)=O)ncc2N(Cc2ccc(C(C)(C)C)cc2)Cc2ccco2)c1	x	14	x	x	u	x
SMILES	SARS PLpro yeast	HCMV antiviral	HCV inhibitor	Pf growth 96h	Sm TGR inh	Pf growth 48h
COc1cc(N)c(Cl)cc1C(=O)OCC(=O)NCC1CCCCC1	-2%	-66*	10µM*	x	x	x
Cc1cccc(-c2nnc(C3CCN(S(=O)(=O)c4cccc(Cl)c4)CC3)o2)c1	x	-94*	x	x	-6%	x
Cc1cc([N+](=O)[O-])nn1Cc1ccc(C(=O)N/N=C/c2ccc(F)cc2)cc1	-1%	u	-23%	-2%	5%	-1%
Cc1ccc(S(=O)(=O)N2CCN(C(=O)c3ccccn3)CC2)cc1	1%	4	2%	20%	-7%	-7%
CCn1c(=O)cc(SCC(=O)Nc2ccc(C)c(F)c2)c2ccccc21	x	7	x	x	4%	x
CCOC(=O)c1cc(-c2ccc(F)cc2)n(CCC(=O)Nc2ccccc2OC)c1C	x	0	x	x	-4%	x
CCOc1ccccc1NC(=S)/C(=C(\[O-])c1ccc2c(c1)OCCO2)[n+]1ccc(CC)cc1	6%	26	-18%	2.3µM*	-16%	x
CCN(c1ccccc1)S(=O)(=O)c1ccc(Cl)c(NC(=O)Nc2ccc(Cl)cc2C#N)c1	3%	u	u	-90%	5%	u
CCCC(=O)Nc1cc(-c2nn(C)c(=O)c3ccccc23)ccc1N1CCCCC1	x	23	u	x	x	x
CCOc1ccc(CCNC(=O)COC(=O)/C=C/c2ccco2)cc1OCC	u	-2	-2%	7.4µM*	-2%	8.3µM*
CCn1cc(CN2CCCC(C(=O)Nc3ccc(-c4nc5ccccc5[nH]4)cc3)C2)c(C)n1 (stereo not drawn)	13%	44	-18%	26%	u	2.1µM*
O=C(CN1CCc2ccccc2C1)Nc1cc(S(=O)(=O)N2CCOCC2)ccc1N1CCCC1	1%	-17	0%	u	-5%	u
COc1ccccc1Oc1ccc(S(=O)(=O)N2CCCCC2)cc1NC(=O)CCNC(C)=O	1%	-21	x	5.9µM*	-26%	12µM*
CSc1nnc(-c2sc3cc(Cl)ccc3c2Cl)n1C	-3%	u	u	x	3%	20%
CC(=O)NC(c1ccccc1)c1nc(-c2cccc(CO)c2)cs1 (stereo not drawn)	x	34	x	x	x	x
Cc1cccc(NC(=S)NCC(c2cccnc2)N(C)C)c1 (stereo not drawn)	5%	-71*	7%	46%	-1%	-3%
Clc1ccccc1-c1nnc2sc(-c3ccncc3)nn12	-5%	-16	-10%	2%	4%	x
CCN(CC)CCCC(C)Nc1c2ccc(Cl)cc2nc2ccc(OC)cc12 (stereo not drawn)	-11%	x	x	x	u	x
COC(=O)C1=NN(c2ccccc2)C2(S1)SC(C(C)=O)=C(C)N2c1ccccc1 (stereo not drawn)	0%	-39	6%	0%	4%	u
COc1ccc(NC(=O)c2oc3ccccc3c2NC(=O)C23CC4CC(CC(C4)C2)C3)cc1	x	-17	x	x	-4%	x
COc1ccccc1/C=C/c1nc(C#N)c(N2CCN(c3ccccc3)CC2)o1	x	3	x	x	1%	x

High-throughput results from PubChem.
